# Source: PubChem BioAssay
# Several values for one entry are separate records, joined by “and”; a condition that tells them apart may be missing. Identical values can stand only once. For some assays here: Potency and affinity values are given separately. Activity calls are given as the source filed them.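 The calls were made as follows, unless noted: active = thallium flux through the channel raised or lowered by more than 3 SD from vehicle-only wells, actives on both sides; inactive = the rest.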
# Experiments:
# [1] = P. berghei load reduction in hepatocytes – cell-based, HepG2, luciferase luminescence, HepG2 viability, primary screen (AID 624349; in the data active = parasite load remaining mostly below about 12%, no sharp cut-off; inactive = mostly above about 10%;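 also: 100% = mean of DMSO negative control wells on the same plate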); conditions: P. berghei liver stage in HepG2, luciferase luminescence, concentration not given here; parasite load remaining: stronger effect = lower value; viability: measured here: HepG2 viability without parasites
# [2] = signal quenchers or enhancers, Cy5 substrate/SSB – biochemical, NIH Clinical Collection, E. coli SSB, artefact control for HCV NS3 helicase inhibitor project (AID 743268; call rule not given here); conditions: Cy5-oligo bound E. coli SSB, fluorescence interference
# [3] = galactose survival enhancers in mitochondrial complex I cybrids – cell-based, galactose medium, ATP luminescence, primary screen (AID 1645843;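 active = z-score of at least 1.8 in each of two replicates, scored against plate mean and spread of sample wells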;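 also: positive z means more ATP and so rescue of galactose-driven cybrid death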); conditions: complex I mutant cybrid cells, 72 h, stronger effect = higher value
# F380Y/beta1 = experiment: BK channel mutant inhibitors and activators – cell-based, U2OS BacMam, thallium flux, beta subunits, selectivity assay, profiling panel (AID 1259406); conditions: U2OS BacMam BK variants, at 30 µM;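 also: initial slope of Thallos dye fluorescence rise after thallium is added; log ratio against the mean of 0.3% DMSO vehicle wells on the same plate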
# F380Y/beta4 = experiment: as above; conditions: U2OS BacMam BK variants, at 30 µM
# R275C = experiment: as above; conditions: U2OS BacMam BK variants, at 30 µM
# R275C/beta1 = experiment: as above; conditions: U2OS BacMam BK variants, at 30 µM
# R275C/beta2Delta = experiment: as above; conditions: U2OS BacMam BK variants, at 30 µM
# R275C/beta4 = experiment: as above; conditions: U2OS BacMam BK variants, at 30 µM
# R275C/Slo1WT/beta2 = experiment: as above; conditions: U2OS BacMam BK variants, at 30 µM
# [4] = blockers of polyQ-driven CASP3 activation – cell-based (AID 1583); conditions: polyglutamine-induced caspase-3 activation, cell assay; stronger effect = higher value;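 tested at 10 µM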
# [5] = yeast 75Q aggregation reduction – 75Q-TubU reporter (AID 1593); conditions: Yeast 75Q polyglutamine aggregation reporter
# [6] = restoration of touch response, mutant HTT neurons – whole organism, C. elegans mechanosensory neurons, N-terminal huntingtin (AID 1599); conditions: C. elegans polyQ-huntingtin mechanosensory neurons, stronger effect = higher value
# [7] = blockers of cytochrome c efflux from mitochondria – biochemical, purified mitochondria (AID 1603); conditions: stronger effect = lower value;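 also: mouse liver mitochondria challenged with calcium chloride; signal normalized to the plate average as 100%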
# [8] = polyglutamine aggregate formation blockers (AID 1604); conditions: polyglutamine-induced protein aggregation inhibition assay; stronger effect = higher value; tested at 2.5 µM
# [9] = glutamate transport activators, MN-1 cells, MN-1 cell line (AID 1612); conditions: MN-1 motor neuron cells, stronger effect = higher value;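 also: tested at 1 µM final; 0% = mean of DMSO vehicle wells on each plate; positive means more glutamate uptake than control and negative means less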
# [10] = 75Q-TubH aggregate inhibition, S. cerevisiae, yeast (AID 1616); conditions: S. cerevisiae 75Q-TubH polyglutamine aggregation suppression; stronger effect = higher value
# [11] = compounds altering viability of human ES cells (AID 493140; call rule not given here;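 also: cells exposed to compounds for four days before counting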); conditions: human embryonic stem cell survival screen; stronger effect = higher value
# [12] = modulation of C. elegans fzo-1 (AID 1259413; call rule not given here;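 also: fzo-1 mutant C. elegans worms in liquid wells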); conditions: C. elegans fzo-1 modulator screen, mean read-out; stronger effect = higher value
compound,measurement,setting,value
C=CCCCCCCCCC(=O)O,parasite load remaining,[1],49.2% (inactive)
same,viability,[1],96.2%
C[C@@H]1C[C@H]2[C@@H]3CCC4=CC(=O)C=C[C@]4(C)[C@@]3(F)[C@@H](O)C[C@]2(C)[C@@]1(O)C(=O)CO,parasite load remaining,[1],76.8% (inactive) and 55.7% (inactive)
same,viability,[1],86.4% and 108%
same,fluorescence ratio,[2],1.05 (inactive)
same,z-score,[3],0.135 (inactive) and 0.555 (inactive)
same,log fold change Tl+ flux,F380Y/beta1,0.0534 (inactive)
same,log fold change Tl+ flux,F380Y/beta4,-0.000275 (inactive)
same,log fold change Tl+ flux,R275C,0.0247 (inactive)
same,log fold change Tl+ flux,R275C/beta1,0.0605 (inactive)
same,log fold change Tl+ flux,R275C/beta2Delta,0.000117 (inactive)
same,log fold change Tl+ flux,R275C/beta4,0.0627 (inactive)
same,log fold change Tl+ flux,R275C/Slo1WT/beta2,0.0456 (inactive)
O=C1N=C(O)CN1/N=C/c1ccc(-c2ccc([N+](=O)[O-])cc2)o1,inhibition,[4],24%
same,score,[5],1.7
same,rescue above control,[6],-1.39
same,cytochrome c release ratio,[7],0.66
same,inhibition of aggregation,[8],71.6%
same,glutamate uptake change,[9],-2.24%
same,aggregation suppression score,[10],1.1
same,survival,[11],28.9 (inactive)
same,parasite load remaining,[1],21.2% (inactive) and 82.2% (inactive) and 9.57% (inactive)
same,viability,[1],47.1% and 91.4% and 102%
same,mean signal,[12],232 (inactive)
same,z-score,[3],-0.315 (inactive) and -0.365 (inactive)
C#C[C@]1(O)CC[C@H]2[C@@H]3CCC4=Cc5oncc5C[C@]4(C)[C@H]3CC[C@@]21C,survival,[11],10.4 (inactive)
same,fluorescence ratio,[2],1.05 (inactive)
same,z-score,[3],-1.4 (inactive) and -1.46 (inactive)
same,log fold change Tl+ flux,F380Y/beta1,0.032 (inactive)
same,log fold change Tl+ flux,F380Y/beta4,-0.0261 (inactive)
same,log fold change Tl+ flux,R275C,0.0195 (inactive)
same,log fold change Tl+ flux,R275C/beta1,0.048 (inactive)
same,log fold change Tl+ flux,R275C/beta2Delta,-0.00872 (inactive)
same,log fold change Tl+ flux,R275C/beta4,0.0847 (inactive)
same,log fold change Tl+ flux,R275C/Slo1WT/beta2,-0.016 (inactive)
